The values that follow come from PubChem BioAssay.

Test [1] in a line: small molecules captured by biotinylated probe aFSTL3 – biochemical, small-molecule microarray, fluorescence 635/667, stem cell growth factor project, primary screen (AID 1064).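 Also: measures binding of the biotinylated anti-FSTL3 antibody to printed compounds.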 The settings on record: higher = more signal.
Test [2] in a line: binders from COS7 lysate, DM2A8 probe, primary screen, torsin A project, cell lysate, small-molecule microarray, fluorescence 635/667 (AID 1065). The following applies: higher = more signal, COS7 lysate expressing mutant human TOR1A.
The nature of test [3]: small molecules captured by biotinylated probe aFGF2 – biochemical, small-molecule microarray, fluorescence 635/667, stem cell growth factor project, primary screen (AID 1067).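 Also: measures binding of biotinylated aFGF2 protein to printed compounds on slides; z-score merges feature fluorescence and signal-to-noise across triplicate slides.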 The settings on record: higher = more signal.
Test [4] can be described thus: small molecules captured by biotinylated probe aFGF10 – biochemical, small-molecule microarray, fluorescence 635/667, stem cell growth factor project, primary screen (AID 1071).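 Also: score merges 667 nm spot intensity and signal to noise from triplicate slides.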 The following applies: higher = more signal.
The target in test [5] is Neurogenic locus notch homolog protein 2 (Homo sapiens) (UniProt Q04721). Briefly: small molecules binding Notch2 protein – biochemical, small-molecule microarray, 635 nm fluorescence, stem cell growth factors, primary screen (AID 1073). The settings on record: higher = more signal.
For test [6], the target named is Pro-neuregulin-1, membrane-bound isoform (Homo sapiens) (UniProt Q02297). Briefly: small molecules binding neuregulin-1 protein – biochemical, small-molecule microarray, fluorescence 635/667, psychiatric disease protein project, primary screen (AID 1075).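 Also: score combines 667 nm spot fluorescence with signal to noise.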 The following applies: NRG1 binding, 635 nm fluorescence, higher = more signal.
For test [7], the system named is Neuregulin-1 EGF-like domain. As to the kind of experiment: small molecules binding NRG1 EGF domain – biochemical, small-molecule microarray, 635 nm fluorescence, primary screen (AID 1081).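 Also: binding of the protein to compounds printed on small-molecule microarray slides.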 The settings on record: higher = more signal.
Test [8] can be described thus: FRG1 expression reporter modulators in myotubes – cell-based, C2C12 myotubes, firefly/Renilla luciferase, luminescence, FRG1 inhibition for FSHD, primary screen (AID 1084). The following applies: FRG1 promoter luciferase, higher = more signal, called active from +8 up or from −8 down.
Test [9] in a line: small molecules captured by biotinylated probe aFST – biochemical, small-molecule microarray, fluorescence 635/667, stem cell growth factor project, primary screen (AID 1086).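 Also: score merges 667 nm fluorescence with signal-to-noise of each printed compound spot.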 The settings on record: higher = more signal.
Test [10] is described as follows: binders of probe aHhip on microarray, primary screen, stem cell growth factor project, biochemical, small-molecule microarray, fluorescence 635/667 (AID 1087).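 Also: score merges spot fluorescence at 667nm with spot signal to noise ratio.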 The following applies: higher = more signal.

Molecules are shown by their SMILES. Activity calls are given as the source filed them.

Chain of Pro-neuregulin-1, membrane-bound isoform (Homo sapiens) (Q02297 whole entry, looked up, the tested form may be a part, canonical isoform): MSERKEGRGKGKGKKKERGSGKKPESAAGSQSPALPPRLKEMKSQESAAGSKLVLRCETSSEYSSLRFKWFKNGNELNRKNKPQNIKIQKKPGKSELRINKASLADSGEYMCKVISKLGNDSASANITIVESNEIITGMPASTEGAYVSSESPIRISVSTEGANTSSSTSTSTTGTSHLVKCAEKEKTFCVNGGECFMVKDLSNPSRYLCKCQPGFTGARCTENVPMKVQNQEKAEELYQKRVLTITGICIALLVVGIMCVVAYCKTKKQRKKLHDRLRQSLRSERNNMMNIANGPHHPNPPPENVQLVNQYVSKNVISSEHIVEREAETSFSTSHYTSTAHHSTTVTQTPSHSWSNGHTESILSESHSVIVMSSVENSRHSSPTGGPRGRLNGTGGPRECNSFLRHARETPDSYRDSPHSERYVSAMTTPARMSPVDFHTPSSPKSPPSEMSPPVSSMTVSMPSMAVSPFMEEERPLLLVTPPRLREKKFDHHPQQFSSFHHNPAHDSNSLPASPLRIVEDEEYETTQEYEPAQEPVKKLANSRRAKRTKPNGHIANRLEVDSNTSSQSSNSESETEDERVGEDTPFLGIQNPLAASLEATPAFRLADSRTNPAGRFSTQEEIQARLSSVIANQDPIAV
Chain of Neurogenic locus notch homolog protein 2 (Homo sapiens) (Q04721 whole entry, looked up, canonical isoform): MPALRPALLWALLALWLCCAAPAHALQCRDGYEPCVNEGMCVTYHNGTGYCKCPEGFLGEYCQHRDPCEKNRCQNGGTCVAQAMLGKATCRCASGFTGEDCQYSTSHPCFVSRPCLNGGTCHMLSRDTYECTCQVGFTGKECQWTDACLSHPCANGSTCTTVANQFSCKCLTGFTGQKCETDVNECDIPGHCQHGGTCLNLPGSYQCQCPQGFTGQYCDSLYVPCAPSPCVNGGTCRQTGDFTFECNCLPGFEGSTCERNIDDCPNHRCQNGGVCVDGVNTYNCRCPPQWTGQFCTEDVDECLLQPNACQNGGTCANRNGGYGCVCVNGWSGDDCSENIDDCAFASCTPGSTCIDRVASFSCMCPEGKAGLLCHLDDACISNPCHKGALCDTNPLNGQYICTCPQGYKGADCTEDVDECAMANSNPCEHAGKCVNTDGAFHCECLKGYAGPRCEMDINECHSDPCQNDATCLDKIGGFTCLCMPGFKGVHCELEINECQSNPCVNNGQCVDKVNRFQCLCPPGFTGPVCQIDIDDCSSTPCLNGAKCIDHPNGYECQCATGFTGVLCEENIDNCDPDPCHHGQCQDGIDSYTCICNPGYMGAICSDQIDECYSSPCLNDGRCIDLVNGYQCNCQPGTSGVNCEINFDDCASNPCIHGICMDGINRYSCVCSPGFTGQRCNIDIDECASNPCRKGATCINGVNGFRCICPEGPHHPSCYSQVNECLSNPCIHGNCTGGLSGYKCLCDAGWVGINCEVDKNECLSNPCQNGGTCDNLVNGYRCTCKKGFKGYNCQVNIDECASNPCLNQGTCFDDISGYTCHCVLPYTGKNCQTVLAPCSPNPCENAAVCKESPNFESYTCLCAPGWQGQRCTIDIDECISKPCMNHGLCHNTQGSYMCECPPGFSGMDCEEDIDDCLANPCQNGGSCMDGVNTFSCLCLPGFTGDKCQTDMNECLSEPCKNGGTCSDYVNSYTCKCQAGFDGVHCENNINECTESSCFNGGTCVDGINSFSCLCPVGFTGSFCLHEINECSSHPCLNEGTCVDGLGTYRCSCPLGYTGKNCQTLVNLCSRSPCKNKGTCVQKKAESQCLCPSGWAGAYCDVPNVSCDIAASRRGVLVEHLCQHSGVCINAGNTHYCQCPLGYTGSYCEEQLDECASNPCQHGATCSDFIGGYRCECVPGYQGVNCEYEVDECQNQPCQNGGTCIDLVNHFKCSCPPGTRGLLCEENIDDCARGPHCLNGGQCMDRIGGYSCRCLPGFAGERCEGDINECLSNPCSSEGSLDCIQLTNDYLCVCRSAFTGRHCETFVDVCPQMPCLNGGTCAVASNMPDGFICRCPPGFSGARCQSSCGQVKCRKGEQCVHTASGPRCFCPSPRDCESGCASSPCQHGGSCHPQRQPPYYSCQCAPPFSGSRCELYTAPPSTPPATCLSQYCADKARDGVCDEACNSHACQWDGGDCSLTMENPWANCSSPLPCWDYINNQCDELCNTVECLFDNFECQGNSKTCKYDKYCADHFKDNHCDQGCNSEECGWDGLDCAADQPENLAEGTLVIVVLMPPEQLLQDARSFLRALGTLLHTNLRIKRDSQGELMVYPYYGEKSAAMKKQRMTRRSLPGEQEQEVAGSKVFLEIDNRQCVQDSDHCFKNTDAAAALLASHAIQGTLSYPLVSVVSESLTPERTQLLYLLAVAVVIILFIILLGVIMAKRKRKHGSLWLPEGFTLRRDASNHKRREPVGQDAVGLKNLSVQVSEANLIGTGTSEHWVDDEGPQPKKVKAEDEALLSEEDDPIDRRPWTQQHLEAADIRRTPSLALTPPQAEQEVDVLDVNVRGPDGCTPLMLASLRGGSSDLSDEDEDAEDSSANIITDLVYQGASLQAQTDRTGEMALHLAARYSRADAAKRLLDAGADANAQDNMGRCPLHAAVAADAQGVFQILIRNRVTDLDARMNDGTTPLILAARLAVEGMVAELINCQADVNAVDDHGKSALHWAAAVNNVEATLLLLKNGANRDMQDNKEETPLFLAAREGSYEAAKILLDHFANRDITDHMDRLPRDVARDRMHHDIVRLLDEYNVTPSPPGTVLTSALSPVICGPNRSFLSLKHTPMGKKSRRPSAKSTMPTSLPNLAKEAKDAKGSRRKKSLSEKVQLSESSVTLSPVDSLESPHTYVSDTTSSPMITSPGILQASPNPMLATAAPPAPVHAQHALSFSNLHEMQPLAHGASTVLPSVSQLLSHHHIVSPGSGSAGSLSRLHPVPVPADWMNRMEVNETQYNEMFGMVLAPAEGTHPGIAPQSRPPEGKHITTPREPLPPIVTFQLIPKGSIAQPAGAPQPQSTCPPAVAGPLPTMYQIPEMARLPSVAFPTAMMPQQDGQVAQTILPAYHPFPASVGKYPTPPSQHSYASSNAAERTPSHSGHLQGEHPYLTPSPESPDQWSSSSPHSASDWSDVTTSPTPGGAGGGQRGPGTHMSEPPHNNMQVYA

Consider `C=CCNC(=O)[C@H]1[C@@H]2C(=O)O[C@@H](c3ccccc3)[C@@H](c3ccccc3)N2[C@@H](c2ccccc2OCCO)[C@]12C(=O)N(C(=O)OCCOC)c1ccc(C#CC3=CCCCC3)cc12`, for which the composite z-score worked out at 1.13 in [1]; 0.698 in [2]; 0.032 in test [3]; 0.44 in test [4]; 1.5 in test [5]; 0.791 in [6]. Further, the figures for the composite z-score in [7], in test [9] and in test [10] were 1.33, 0.877 and -0.0022, respectively. For the same molecule, the z-score in test [8] is -1.89 (inactive).
For `CCCCN1CC=CC23O[C@@H]4C=CCOC(=O)[C@@H]4[C@H]2C(=O)N(CCCO)[C@@H]3C1=O` (stereo not given in full), the composite z-score in [1] is 0.594; in test [2], -0.0489; in test [3], -0.137; in [4], -0.423; in test [5], -1.51; in test [6], 1.03. For the same molecule, the composite z-score is 1.54 in test [7], -0.488 in test [9] and -0.134 in test [10]. In test [8], the z-score was 0.0518 (inactive).
In the case of `CC(C)OC(=O)CC(=O)CC(O)c1cccc(C#N)c1` (stereo not given), the composite z-score is 0.424 in [1]; 0.995 in test [2]; -0.0103 in test [3]; 0.535 in [4]; 1.43 in [5]; 0.311 in test [6]. For the same molecule, the composite z-score was 0.936 in test [7], 0.494 in [9] and -0.452 in test [10]. In addition, the z-score in [8] is -0.326 (inactive).
For `C=CCOC(=O)[C@@H]1[C@H]2C(=O)O[C@H](c3ccccc3)[C@H](c3ccccc3)N2[C@H](c2ccc(OCCOC(=O)[C@H]3C[C@H]4C(=O)N[C@@H](CCCCNC(C)=O)C(=O)N4[C@H]3c3cccc(OCCO)c3)cc2)[C@@]12C(=O)Nc1ccc(I)cc12`, the composite z-score in [1] was -0.0066; in test [2] it was 0.99; in test [3] it was -0.0718; in test [4], 0.404; in [5] it was 0.544; in test [6] it was 0.851. Moreover, the composite z-score in test [7] was determined as 1.28; in test [9], 0.252; in [10] it was 0.0479. Besides, the z-score in test [8] was 0.49 (inactive).
Regarding `CCOC(=O)C1=CC[C@@H](c2ccccc2)N(S(=O)(=O)c2ccc(C)cc2)C1`, the composite z-score was 0.694 in test [1]; 0.235 in test [2]; 0.0497 in [3]; -0.0495 in [4]; 0.681 in test [5]; -0.273 in test [6]. Also, the composite z-score is 0.643 in [7], 0.648 in test [9] and 0.0274 in test [10]. In test [8], the z-score was -3.73 (inactive).
Take `C=CC[C@@]1(C(=O)N2CCCCC2)N=C(c2ccc(OCCCO)cc2)O[C@@H]1c1ccccc1`: the composite z-score is 1 in test [1]; 0.651 in test [2]; 0.0336 in test [3]; 0.307 in [4]; 0.201 in test [5]; 1.56 in test [6]. The composite z-score amounted to 1.19 in [7], 0.688 in test [9] and 0.595 in test [10]. Besides, the z-score in [8] was -1.21 (inactive).
Take `NCCCCCCNC(=O)[C@@H]1C[C@@H]2C(=O)N3CCC[C@H]3C(=O)N2[C@@H]1c1ccc(O)cc1`: the composite z-score in test [1] is 0.327; in test [2] it was -0.055; in test [3] it was -0.0006; in test [4], 0.0841; in test [5], 0.337; in [6], 1.9. The composite z-score in test [7] amounted to 1.18; in [9], 1.1; in test [10], 0.154. Also, the z-score in [8] was 0.15 (inactive).
Turning to `O=C1O[C@@H](c2ccccc2)[C@@H](c2ccccc2)N2[C@@H](c3ccc(O)cc3)[C@]3(C(=O)Nc4ccc(C#CCCO)cc43)[C@@H](C(=O)NC[C@H](O)c3ccccc3)[C@H]12`, the composite z-score is 0.239 in test [1]; 0.762 in test [2]; -0.206 in test [3]; -0.812 in test [4]; -0.724 in test [5]; 0.381 in test [6]. In addition, the figures for the composite z-score in test [7], in test [9] and in test [10] were 1, -0.0873 and -0.134, respectively. For the same molecule, the z-score in [8] is -0.233 (inactive).
For `CCOC(=O)C[C@H]1[C@H](OC(=O)c2ccc(-c3ccccc3)cc2)[C@@H](NC(=O)c2ccc3ccccc3n2)c2cc(OCCCO)ccc2N1C(=O)c1ccccc1`, the composite z-score in [1] is -0.497; in [2] it was 0.482; in test [3], -0.0996; in test [4] it was 0.618; in test [5], 1.01; in test [6] it was 0.464. The figures for the composite z-score in test [7], in test [9] and in [10] were 0.857, 0.579 and 0.113, respectively. Also, the z-score in test [8] was -0.561 (inactive).
Consider `CCCCC(CC)C(O)C1C=CC2C(=O)N(c3ccccc3)C(=O)C2N1Nc1ccc([N+](=O)[O-])cc1` (stereo not given), for which the composite z-score in test [1] is -0.294; in test [2], 0.153; in test [3], 0.141; in [4], 0.848; in [5], 1.73; in test [6], 1.88. Moreover, the composite z-score in test [7] was 1.26; in [9], 1.1; in [10] it was -0.234. The z-score in [8] is -1.62 (inactive).
In the case of `CN1C(=O)[C@@]2(CCS(=O)(=O)c3ccccc3)N=C(c3ccc(OCCCO)cc3)O[C@H]2c2ccccc21`, the composite z-score in [1] is 0.185; in [2], 0.394; in [3], -0.102; in test [4], 0.832; in test [5], 1.45; in test [6] it was 1.59. Further, the values for the composite z-score in [7], in [9] and in test [10] were 1.34, 1.09 and -0.04, respectively. For the same molecule, in test [8], the z-score is -3.84 (inactive).
Consider `C=CCNC(=O)[C@@H]1[C@H]2C(=O)O[C@H](c3ccccc3)[C@H](c3ccccc3)N2[C@H](c2ccc(OCCO)cc2)[C@@]12C(=O)N(C(=O)OCCOC)c1ccc(C#CC3=CCCCC3)cc12`, for which the composite z-score in test [1] is 0.0698; in [2], 0.937; in test [3] it was 0.0524; in test [4], 0.59; in [5], 1.35; in test [6], 1.33. In addition, the results for the composite z-score in test [7], in [9] and in [10] were 1.17, 0.622 and 0.21, respectively. Moreover, the z-score in [8] is 0.223 (inactive).
On to `O=C(CCCCCCC(=O)Nc1ccccc1)N/N=C/c1ccccc1`, for which the composite z-score in [1] is -0.199; in test [2], 0.0786; in test [3], -0.141; in test [4] it was 0.0493; in test [5], -0.252; in test [6], -0.384. Also, the composite z-score in test [7] is -0.147; in test [9], -0.0659; in test [10], 0.0373. Besides, the z-score in test [8] was 0.0691 (inactive).
For `C=CC[C@]12N=C(c3ccc(OCCCO)cc3)O[C@H]1c1ccccc1N(C)C2=O`, the composite z-score was determined as 1.21 in test [1]; 0.541 in test [2]; 0.0563 in test [3]; 0.21 in [4]; 0.0523 in test [5]; 1.3 in [6]. Further, the composite z-score in test [7] was found to be 1.22; in [9] it was 0.896; in test [10] it was 0.214. Moreover, the z-score in test [8] was -1.14 (inactive).
As for `CC(C)(C)OC(=O)CC[C@@]1(C(=O)O)N=C(c2ccc(OCCCO)cc2)O[C@@H]1c1ccccc1CN=[N+]=[N-]`, the composite z-score amounted to 0.761 in [1]; 0.348 in test [2]; 0.0732 in test [3]; 0.246 in [4]; 0.717 in [5]; 1.03 in [6]. In addition, the composite z-score in [7] is 1.19; in [9], 0.971; in test [10], 0.259. In [8], the z-score was 5.39 (inactive).
Consider `COCCOC(=O)N1C(=O)[C@@]2(c3cc(C#CC4=CCCCC4)ccc31)[C@H](C(=O)N1CCN(c3ncccn3)CC1)[C@H]1C(=O)O[C@H](c3ccccc3)[C@H](c3ccccc3)N1[C@@H]2c1ccc(O)cc1`, for which the composite z-score in test [1] is -0.0505; in test [2], 0.181; in test [3], 0.0467; in test [4], 0.669; in [5] it was 1.33; in test [6] it was 0.79. Besides, the composite z-score in [7] was 1.24; in test [9], 0.442; in [10] it was 0.208. Further, in [8], the z-score is 0.378 (inactive).
